Screening results deposited in PubChem by The Scripps Research Institute Molecular Screening Center.
An excerpt weighted towards active compounds, which were near 1.8% of everything screened.
PME-1 primary – PME-1 inhibitors via competitive probe labeling, primary screen, biochemical, fluorescence polarization, FP-Rh probe, HTS; recombinant PME-1; 320,000 tested, 0.53% active; inhibition, % at 5.9 µM; Protein phosphatase methylesterase 1 (Homo sapiens), Q9Y570;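 active means inhibition above the campaign mean of all compounds plus 3 SD, cut at about 26% in these data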;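 further: competitive labeling of PME-1 active site by serine hydrolase directed probe; 0% = PME-1 with DMSO and 100% = wells lacking PME-1 enzyme; inhibitors block probe labeling so polarization falls and inhibition rises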
PP5 primary – PP5 phosphatase inhibitors, primary screen, biochemical, fluorescence. Serine/threonine-protein phosphatase 5 (Homo sapiens), P53041. purified PP5c, OMFP substrate fluorescence. inhibition, % at 6.7 µM. 320,000 tested, 0.18% active;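 active means inhibition above the campaign's mean inhibition across all tested compounds plus 3 SD, cut at about 9.5% in these data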;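 further: 0% = DMSO only and 100% = 100 µM cantharidin control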
LYPLA2 counter – LYPLA2 inhibitors, primary screen, counter-screen for PME1 inhibitor project, biochemical, fluorescence polarization, FP-Rh probe ABPP; Acyl-protein thioesterase 2 (Homo sapiens), O95372; recombinant LYPLA2; inhibition, % at 5.9 µM; 320,000 tested, 0.38% active;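 active means inhibition above the screen-wide mean plus 3 SD, limit set per campaign, cut at about 26% in these data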;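 further: 0% = LYPLA2 with DMSO and 100% = wells lacking LYPLA2 enzyme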
LYPLA1 counter – LYPLA1 inhibitors, primary screen, counter-screen for PME1 inhibitor project, biochemical, fluorescence polarization, FP-Rh probe ABPP | Acyl-protein thioesterase 1 (Homo sapiens), O75608 | recombinant LYPLA1 | inhibition, % at 5.9 µM | 320,000 tested, 0.16% active | AID 2174, 2009;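 active means inhibition above the mean of all tested compounds plus 3 SD, set per campaign, cut at about 14% in these data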;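 further: inhibitors block serine hydrolase probe labeling of LYPLA1 so polarization falls; 0% = enzyme with DMSO and 100% = wells lacking LYPLA1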
Fam108B counter – mouse Fam108B serine hydrolase inhibitors, primary screen, counter-screen for RBBP9 inhibitor project, biochemical, fluorescence polarization; AID 1947, 2009; recombinant Fam108B, FP-Rh probe fluorescence polarization; 300,000 tested, 0.33% active; inhibition, % at 9.51 µM;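 active means inhibition above the screen mean inhibition plus 3 SD, computed separately per campaign, cut at about 18% in these data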;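 further: inhibitors lower polarization as less probe binds the enzyme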
PP1 inh – PP1-alpha phosphatase inhibitors, primary screen, counter-screen for PP5 inhibitor project, biochemical, fluorescence, OMFP substrate, single point; purified PP1alpha; AID 2235, 2010; inhibition, % at 6.7 µM; 320,000 tested, 0.9% active;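 active means inhibition above the mean inhibition of all tested compounds plus 3 SD, computed separately for each screening campaign, cut at about 15% in these data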
Target sequence (P62136 whole entry, looked up): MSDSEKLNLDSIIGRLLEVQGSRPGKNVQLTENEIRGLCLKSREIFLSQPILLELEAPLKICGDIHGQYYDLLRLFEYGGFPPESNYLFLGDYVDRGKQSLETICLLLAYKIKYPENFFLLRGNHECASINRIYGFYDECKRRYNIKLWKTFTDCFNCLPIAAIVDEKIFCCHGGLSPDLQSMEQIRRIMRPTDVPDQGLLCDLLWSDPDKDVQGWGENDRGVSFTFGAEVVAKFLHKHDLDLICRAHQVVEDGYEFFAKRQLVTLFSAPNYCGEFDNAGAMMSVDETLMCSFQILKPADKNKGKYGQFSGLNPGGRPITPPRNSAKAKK
PP1 confirm – PP1 phosphatase inhibitors, confirmation, biochemical, fluorescence, OMFP substrate, triplicate; shares compounds with PP1 inh; purified PP1alpha; inhibition, % at 6.7 µM; 1,900 tested, 52% active;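 active means mean PP1 inhibition above a set limit taken from the earlier primary screen, cut at about 15% in these data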
PP5 inh counter – PP5 phosphatase inhibition by PP1 hits, confirmation, counter-screen for PP1 inhibitor project, biochemical, fluorescence, triplicate; shares compounds with PP1 inh; purified PP5c, OMFP fluorescence; inhibition, % at 6.7 µM; 1,900 tested, 4% active;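 active means mean PP5 inhibition over triplicate wells above about 9.5% taken from the earlier PP1 screen, limit read from the data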
Active calls of the source: *; . = no result given.

SMILES | PME-1 primary | PP5 primary | LYPLA2 counter | LYPLA1 counter | Fam108B counter | PP1 inh | PP1 confirm | PP5 inh counter
COC(=O)C(NC(=O)c1ccccc1C(=O)O)c1ccc2ccccc2c1 (stereo unspecified) | -2.3 | 2.3 | 1.0 | -2.1 | 4.0 | -3.4 | . | .
CN(C)/C=C1\C(=O)N(c2ccc([N+](=O)[O-])cc2)N=C1c1ccccc1 | 10.9 | 2.8 | -0.8 | 0.7 | 11.9 | 22.0* | 8.2 | 0.9
O=[N+]([O-])c1ccc(N/N=C/c2c[nH]c3ccccc23)cc1 | 11.3 | 8.6 | -9.9 | -15.3 | 2.2 | 5.2 | . | .
COc1cc([N+](=O)[O-])cc(/C=N/NC(=O)C(O)(c2ccccc2)c2ccccc2)c1O | 1.9 | -0.8 | 6.6 | -3.9 | 5.2 | 20.1* | 13.6 | -2.6
COc1cc(/C=C2\SC(=S)NC2=O)ccc1OS(=O)(=O)c1ccccc1 | -8.8 | 3.1 | -2.9 | -2.7 | -0.6 | 19.1* | 20.9* | 1.7
C#CCOCCOCCOCCNc1nc(N2CCOCC2)nc(N2CCN(C(=O)CCCCCCCCCCNC(=O)[C@@H](CCC(=O)O)n3cc(CCCCCN)nn3)CC2)n1 | -0.6 | -0.8 | -7.6 | 2.1 | -0.8 | -4.0 | . | .
CCOc1ccc(NC(=O)CN2CCCC2c2cccs2)cc1S(=O)(=O)N1CCCCC1 (stereo unspecified) | -10.2 | 4.2 | -8.7 | -2.5 | . | 7.5 | . | .
COc1cccc(CN2CC(C(=O)N(C)C3CCOCC3)CCC2=O)c1 (stereo unspecified) | 3.3 | -0.8 | -3.1 | 1.2 | -3.7 | -3.5 | . | .
COc1ccc(NC(=O)CN(C)C(=O)c2c(C)nn(-c3ccccc3)c2Cl)cc1 | -1.2 | -2.2 | 5.1 | -1.1 | -0.2 | 20.3* | -3.5 | -0.4
O=C1CCCN1c1ccc(C(=O)N(Cc2nnc(-c3ccc(Cl)cc3)o2)C2CC2)cc1 | 4.6 | 1.7 | 4.8 | -4.0 | 0.3 | 18.5* | -3.0 | -4.9
C=CCNC(=O)c1ccc(Cn2c(=S)[nH]c3cc4c(cc3c2=O)OCO4)cc1 | -30.1 | 5.2 | -5.2 | -12.4 | -21.3 | 25.1* | -0.7 | -0.4
Cc1ccc(S(=O)(=O)CCC(=O)OCC(=O)c2ccc(F)cc2)cc1 | -6.9 | 0.3 | -11.0 | -4.9 | -0.8 | 31.4* | 0.7 | -0.5
COC(=O)c1ccccc1NC(=O)c1ccc(COc2ccccc2)o1 | -2.2 | 0.3 | -6.2 | -8.7 | -5.3 | 2.1 | . | .
C=CCN1C(=O)c2ccc(C(=O)N3CCN(S(=O)(=O)c4ccccc4Br)CC3)cc2C1=O | -1.4 | -1.6 | -0.8 | 1.7 | -2.2 | -4.7 | . | .
O=C(COc1cccnc1[N+](=O)[O-])Nc1ncc(Cl)cc1Cl | 9.1 | 2.1 | 4.4 | -0.8 | . | 2.7 | . | .
COc1cnc(-c2ccccn2)nc1Oc1ccc(Cl)cc1 | 3.4 | 2.4 | 11.4 | -0.3 | -3.5 | 57.6* | 38.9* | -0.9
NC(N)=N/N=C/c1ccc(OCc2ccccc2)c(OCc2ccccc2)c1 | 16.0 | 6.1 | -6.1 | -3.1 | 5.3 | 35.4* | 35.2* | 3.1
CCc1nnc(NS(=O)(=O)c2ccc(NCc3cc(Cl)ccc3O)cc2)s1 | -0.5 | 1.4 | 1.5 | -2.2 | -1.1 | 2.7 | . | .
Cc1ccc(C(=O)Nc2nnc(CC(=O)N/N=C/c3ccc(O)c(O)c3)s2)cc1 | 29.0* | -0.8 | -7.3 | -15.3 | 17.9 | 17.7* | 8.6 | -6.5
CCOc1ccc(C(=O)Nc2cccc3ncccc23)cc1Cl | -13.3 | 0.1 | 11.6 | 3.7 | 3.3 | 0.2 | . | .
C#CCn1c(=NC(=O)c2sc3ccccc3c2Cl)sc2cc(S(N)(=O)=O)ccc21 | -64.5 | -0.2 | -63.7 | -33.9 | -55.6 | 27.7* | 33.9* | -4.7
